Results published in PubChem BioAssay (NCATS).
Inconclusive results are not listed. Where a call stands in place of a potency, no number is given. Activity calls are given as the source filed them. Calls follow the shape of the full dose curve.

Experiment: Primary qHTS for inhibitors of MERS-S pseudo-typed particle cell entry (AID 1479149); also: nearly all actives have a fitted effect of over 60% in size
Details: MERS-S pseudotyped particle entry, luciferase; series mostly up to 57.1 µM; activity change, negative = inhibition: at the top concentration
Potency is read from the fitted curve at half-maximal effect.

Row | SMILES | outcome | activity change, negative = inhibition | Potency
1 | C[C@@H]1C[C@H]2[C@@H]3C[C@H](F)C4=CC(=O)C=C[C@]4(C)[C@@]3(F)[C@@H](O)C[C@]2(C)[C@@]1(O)C(=O)COC(=O)C(C)(C)C | inactive | – | –
2 | O=C(NNCS(=O)(=O)O)c1ccncc1 | inactive | – | –
3 | N[C@@H]1CCCCN(c2c(F)cc3c(=O)c(C(=O)O)cn(C4CC4)c3c2Cl)C1 | inactive | – | –
4 | C#C[C@]1(O)CC[C@@H]2[C@@H]3CCC4=CCCC[C@@H]4[C@H]3C(=C)C[C@@]21CC | – | -16.8% (inactive) | –
5 | O=C(OCc1ccccc1)c1cccnc1 | inactive | – | –
6 | CCC(CC)[C@H](NC(C)=O)[C@@H]1[C@H](O)[C@@H](C(=O)O)C[C@H]1N=C(N)N | inactive [at 0.573 µM] | – | –
7 | NCCNc1ccc(NCCN)c2c1C(=O)c1ccncc1C2=O | – | -20.5% (inactive) | –
8 | Nc1c(Br)cc(Br)cc1CNC1CCC(O)CC1 (stereo not given) | – | -21.8% (inactive) | –
9 | Cc1cccc(C)c1NC(=O)C1CCCCN1C (stereo not given) | inactive | – | –
10 | CCCCCCCCCCCCCCCCCC(=O)[O][Al] | inactive [at 5.34 µM] | – | –
11 | CS(=O)(=O)c1ccc([C@@H](O)[C@@H](COC(=O)CN)NC(=O)C(Cl)Cl)cc1 | – | -35.8% (inactive) | –
12 | CC(C)CCCC(C)NC(C)C (stereo not given) | – | -20.6% (inactive) | –
13 | C=C1/C(=C/C=C2\CCC[C@]3(C)[C@@H]([C@H](C)CCCC(C)(C)O)CC[C@@H]23)C[C@@H](O)[C@@H](OCCCO)[C@@H]1O | inactive | – | –
14 | OC[C@H]1O[C@@](CO)(O[C@H]2O[C@H](CO)[C@@H](O)[C@H](O)[C@H]2O)[C@@H](O)[C@@H]1O | inactive | – | –
15 | CCCCCCCCCCCCCCCCCC(=O)OCC(C)O (stereo not given) | inactive [at 114 µM] | – | –
16 | OB1OCc2cc(F)ccc21 | inactive | – | –
17 | CC1(C)C2CCC1(C)C(O)C2 (stereo not given) | inactive | – | –
18 | CCCCCCCCCCCC[n+]1ccc2ccccc2c1 | – | – | 5.62 µM (active)
19 | NCCCC[C@H](N)C(=O)O | inactive [at 0.573 µM] | – | –
20 | O=CCCCC=O | inactive | – | –

Row | SMILES | outcome | activity change, negative = inhibition | Potency
21 | CN(C)c1ccc(C(=C2C=CC(=[N+](C)C)C=C2)c2c(O)c(S(=O)(=O)[O-])cc3cc(S(=O)(=O)O)ccc23)cc1 | – | -11% (inactive) | –
22 | CC[C@H]1CN2CCc3cc(OC)c(OC)cc3C2C[C@@H]1CC1NCCc2cc(OC)c(OC)cc21 (stereo not given in full) | – | – | 5.62 µM (active)
23 | CC1=CCC(C(C)(C)O)CC1 (stereo not given) | inactive [at 114 µM] | – | –
24 | CCC(C(=O)O)[C@H]1CC[C@H](C)[C@H]([C@@H](C)[C@H](O)[C@H](C)C(=O)[C@H](CC)[C@H]2OC3(C=C[C@@H](O)[C@]4(CC[C@@](C)([C@H]5CC[C@](O)(CC)[C@H](C)O5)O4)O3)[C@H](C)C[C@@H]2C)O1 (stereo not given in full) | – | – | 0.891 µM (active)
25 | O=C(/C=C/c1cccc(S(=O)(=O)Nc2ccccc2)c1)NO | inactive | – | –
26 | COC1(O[C@H]2CC[C@H]3[C@@H]4CC[C@H]5C[C@@H]6S[C@@H]6C[C@]5(C)[C@H]4CC[C@]23C)CCCC1 | inactive | – | –
27 | CC(=O)OCC(=O)[C@@]1(O)CC[C@H]2[C@@H]3C[C@H](C)C4=CC(=O)C=C[C@]4(C)[C@H]3[C@@H](O)C[C@@]21C | inactive | – | –
28 | CN(C)Cc1ccccc1 | inactive | – | –
29 | NC(=O)c1nc(F)c[nH]c1=O | inactive | – | –
30 | CCCCCC/C=C\CCCCCCCC(=O)O | – | -14.5% (inactive) | –
31 | CC1(C)C(C=C(Cl)Cl)C1C(=O)OCc1cccc(Oc2ccccc2)c1 (stereo not given) | inactive | – | –
32 | CNC(C)CC1CCCC1 (stereo not given) | – | 0.356% (inactive) | –
33 | CC(C)=C/C(C)=N\Nc1nncc2ccccc12 | inactive | – | –
34 | Cc1cccc(O)c1 | inactive | – | –
35 | O=c1c2c(c1=O)N(CCP(=O)(O)O)CCCN2 | inactive [at 114 µM] | – | –
36 | CC=CC1C(C(=O)OCc2c(F)c(F)c(COC)c(F)c2F)C1(C)C (stereo not given) | – | -12.9% (inactive) | –
37 | O=C(O)CC(O)CC(O)/C=C/c1c(C2CC2)nc2ccccc2c1-c1ccc(F)cc1 (stereo not given) | inactive | – | –
38 | C/C=C(/C)C(=O)O[C@H]1C(C)=CC23C(=O)C(C=C(CO)[C@@H](O)[C@]12O)[C@H]1[C@@H](C[C@H]3C)C1(C)C (stereo not given in full) | inactive | – | –
39 | CN1CCN(CCCN2c3ccccc3Sc3ccccc32)CC1 | – | – | 31.6 µM (active)
40 | CCC(C(=O)NC(N)=O)c1ccccc1 (stereo not given) | – | -2.92% (inactive) | –
